# Records with an inconclusive call do not appear. The source made the active and inactive calls. Rule for the calls: active = hit-call score of the fitted dose curve at least 0.9, where 1 is the maximum; inconclusive = response in the unintended direction; inactive = score below 0.9.
# Target: rat CYP1A1, Cyp1a1 (gene 24296) (UniProt P00185)
# Assay: NVS_ADME_rCYP1A1: NovaScreen (NVS) CYP450-related Enzyme Activity (ADME) Assay for rat CYP1A1
# Protocol: NVS_ADME_rCYP1A1 is a biochemical, single-readout assay that uses extracted gene-proteins from baculovirus-insect cells in a cell-free assay. Measurements were taken 1 hour after chemical dosing in a 96-well plate.NVS_ADME_rCYP1A1 is one of one assay component(s) measured or calculated from the NVS_ADME_rCYP1A1 assay. It is designed to make measurements of enzyme activity, a form of enzyme reporter, as detected with fluorescence intensity signals by Fluorescence technology.Data from the assay component NVS_ADME_rCYP1A1 was analyzed into 1 assay endpoint. This assay endpoint, NVS_ADME_rCYP1A1, was analyzed in the positive analysis fitting direction relative to Acetonitrile as the negative control and baseline of activity. Using a type of enzyme reporter, loss-of-signal activity can be used to understand changes in the enzymatic activity as they relate to the gene Cyp1a1. Furthermore, this assay endpoint can be referred to as a primary readout, because this assay has produced multiple assay endpoints where this one serves a enzymatic activity function. To generalize the intended target to other relatable targets, this assay endpoint is annotated to the cyp intended target family, where the subfamily is xenobiotic metabolism. […]
# Sequence of rat CYP1A1, Cyp1a1 (gene 24296) (P00185 whole entry, looked up): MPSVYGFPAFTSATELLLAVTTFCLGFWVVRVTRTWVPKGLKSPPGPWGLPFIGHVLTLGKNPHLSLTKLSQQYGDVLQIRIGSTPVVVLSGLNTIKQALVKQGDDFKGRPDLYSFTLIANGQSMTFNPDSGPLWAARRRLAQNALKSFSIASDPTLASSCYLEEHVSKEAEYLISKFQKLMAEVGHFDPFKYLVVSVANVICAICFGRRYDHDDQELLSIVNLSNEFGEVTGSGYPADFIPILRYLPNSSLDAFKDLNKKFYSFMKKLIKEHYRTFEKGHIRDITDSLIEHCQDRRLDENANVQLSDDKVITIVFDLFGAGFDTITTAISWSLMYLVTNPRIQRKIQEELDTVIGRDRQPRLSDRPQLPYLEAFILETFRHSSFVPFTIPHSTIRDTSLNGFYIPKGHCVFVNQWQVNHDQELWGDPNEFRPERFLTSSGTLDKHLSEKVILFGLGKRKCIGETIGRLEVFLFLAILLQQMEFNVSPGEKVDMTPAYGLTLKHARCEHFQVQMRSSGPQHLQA
compound,measurement,value
C=CCOC(Cn1ccnc1)c1ccc(Cl)cc1Cl (stereo unspecified),AC50,7.73 µM (active)
